Lmaj promast: Leishmania major promastigote growth inhibition, primary screen | inhibition, % at 10 µM | Leishmania major promastigotes, resazurin fluorescence viability | 9% of 200,000 active; in the data active = inhibition above about 50%;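 note: promastigotes grown with compound for 44 hours at 28 °C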
Insulin prom inh: inhibitors of insulin promoter-driven GFP, primary screen, imaging, TRM-6 cells (human fetal islet line), eGFP reporter, cell count; AID 1273, 2008; reporter expression induced with tamoxifen; 0.9% of 130,000 active; inhibition, % at 2 µM;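 active = inhibition above the mean plus 3 SD, with well images judged a real hit on visual review, cut at about 60% in these data, passing the limit was not always enough; inconclusive = inhibition over the cutoff but images rejected on review; inactive = inhibition not above the cutoff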
Autophagy HCS: autophagy modulators in MEF cells, primary screen, imaging, high-content, MEF GFP-LC3. MEF GFP-LC3 puncta imaging; test concentration mostly 10 µM. calls only at 10 µM (by protocol). 0.98% of 190,000 active. AID 463193, 2010;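 active = percentage of spot-positive cells more than 3 SD above its plate mean, without a fluorescence outlier flag or 80% toxicity; inconclusive = no clear call, values can overlap the other calls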
WT yeast gro inh: growth inhibition of WT strain, primary screen, mitochondrial fusion inhibitor project, WT and mutant strains, chemical genetic | mitochondrial fusion phenotypic screen | inhibition, % at 10 µM | 2.1% of 190,000 active | AID 1362, 2008; in the data active = inhibition above about 58%; tested in S. cerevisiae
Insulin prom up: insulin promoter activators in MIN6 cells, imaging, high-content screening, mouse beta cells; z-score at 5 µM; AID 1625, 2009; MIN6 insulin promoter-GFP reporter; stronger effect = higher value; 0.3% of 190,000 active;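 active = z-score above 3 at 5 µM with at least 500 cells counted in the well; inconclusive = wells under 500 cells, flagged as cytotoxic or low count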
A number is an active result; . = inactive; ? = inconclusive; / = not tested or not shown; + = active, no number. Compounds with a hit are over-represented: about 11% of the library has one in this group of screens.

SMILES	Lmaj promast	Insulin prom inh	Autophagy HCS	WT yeast gro inh	Insulin prom up
CCCCc1oc2ccccc2c1C(=O)c1cc(I)c(OCCN(CC)CC)c(I)c1	99	.	.	.	/
O=C(O)/C=C/C(=O)Nc1ccc(S(=O)(=O)N2CCCC2)cc1	.	.	.	.	.
CCc1ccccc1Nc1nc(N)nc(CSCC(=O)Nc2ccc(C)c(C)c2)n1	85	.	.	.	.
COc1ccccc1NC(=O)N1CCC(c2nc3cc(C)c(C)cc3[nH]2)CC1	.	.	+	.	/
Cc1ccsc1/C=N/N1CCN(c2ccccc2)CC1	52.6	.	.	.	.
O=C(Nc1cccc(C(F)(F)F)c1)Nc1ccc(N2CCCC2)c(S(=O)(=O)Nc2ccccc2Cl)c1	100	.	.	.	/
COc1ccccc1NC(=O)CN1CCN(CC(=O)Nc2ccc(OCc3ccccc3)cc2)CC1	.	.	.	66	.
Cc1ccc(C(c2nnnn2C2CCCC2)N2CCN(c3nc4ccccc4s3)CC2)cc1 (stereo not given)	95	.	.	/	/
COc1ccc(/C=N/NC(=O)CO/N=C(\C)c2cccs2)cc1	.	.	.	.	/
COc1cc(OC)cc(C(=O)NCC(=O)N2CCCCC2)c1	.	/	.	.	.
CCOc1nc(NC(=O)NC(=O)c2ccccc2)nc(-c2ccccc2)n1	.	/	+	.	.
COc1ccc(Cn2c(=O)[nH]c3cc(C(=O)NCCc4ccc(S(N)(=O)=O)cc4)ccc3c2=O)cc1	.	.	.	.	.
C=CCC(CC=C)(NC(=O)c1cccc(C)c1)c1ccccc1	68	.	.	.	.
CCN1CCN(C2=C(Cl)C(=O)N(Cc3ccccc3)C2=O)CC1	92	.	.	.	.
O=C1c2ccccc2C(=O)C1c1ccnc2ccccc12	.	.	.	.	/
COc1ccc(C(=O)Nc2ccccc2C(=O)NCCN2CCOCC2)cc1	.	.	.	.	.
CCOc1ccc(NC2=C(Cl)C(=O)N(Cc3ccccc3)C2=O)cc1	.	.	.	.	.
Cc1cc(/C=C2\NC(=S)N(C)C2=O)ccc1N1CCCC1	.	/	+	.	/
C=CCC(=O)OCC(=O)Nc1ccc(Cl)cn1	.	.	.	.	.
COc1ccccc1NC(=S)N(C(C)C)C(C)c1ccccn1 (stereo not given)	.	.	.	.	/
Cc1ccccc1CC1(CO)CCCN(Cc2c(C)nn(C)c2Cl)C1 (stereo not given)	.	.	.	.	.
CCc1ccc(N2C(=O)Nc3ccccc3C2(O)C(=O)N2CCN(c3ccccn3)CC2)cc1 (stereo not given)	68.6	.	.	.	.
O=[N+]([O-])c1nn(-c2ccc3c(c2)OCCO3)n(O)c1=NCc1ccc(F)cc1Cl	85	.	.	.	/
CCOC(=O)C1CCCN(c2c(N3CCN(c4ccccn4)CC3)c(=O)c2=O)C1 (stereo not given)	.	86	.	.	.
O=C(NCc1nnc(SCc2ccc(F)cc2)n1-c1ccccc1)C12CC3CC(CC(C3)C1)C2	.	/	.	.	.
SMILES	Lmaj promast	Insulin prom inh	Autophagy HCS	WT yeast gro inh	Insulin prom up
COCc1ccc(CN2CCc3c([nH]c4ccccc34)C2C(C)(C)C)o1 (stereo not given)	50	.	.	.	.
CN(C)S(=O)(=O)N1CCN(CC(O)COc2ccc3cc(Br)ccc3c2)CC1 (stereo not given)	.	.	.	98.3	.
COc1cccc(/C=N/NC(N)=S)c1OCc1ccccc1Cl	.	.	.	.	.
c1csc(C(c2nnnn2C2CCCCC2)N2CCN(c3nc4ccccc4s3)CC2)c1 (stereo not given)	93	.	.	.	/
CCOC(=O)C1=C(C)C(c2ccc(OC)cc2)NC(=S)N1 (stereo not given)	.	.	.	.	.
O=C(c1cc(C(=O)NCCc2ccccc2)c(=O)n(CCc2ccccc2)c1)c1cc(Cl)ccc1O	98.1	.	.	.	.
O=C(Nc1nc2ccccc2[nH]1)c1cccs1	.	.	.	.	.
OCC1(CCc2ccccc2)CCN(Cc2ccccc2Cl)CC1	57	/	.	.	.
O=C(COc1ccccc1Cl)Nc1ccc(CN2CCCCC2)cc1	.	/	.	.	.
CCOC(=O)c1c(NC(=O)c2ccc(Cl)s2)sc(C)c1C	/	/	/	.	.
Cc1noc2ncnc(Sc3ccccc3Cl)c12	80	/	.	99	.
CCOc1cc(/C=N/NC(=O)C(=O)NC)cc(Br)c1O	.	/	.	.	.
O=C(/C=C/c1ccc2c(c1)OCO2)NCCSCc1c(Cl)cccc1Cl	.	.	.	.	.
COc1cc(NC(=S)NC(=O)c2ccco2)ccc1NC(=O)C(C)C	86	/	.	.	.
OC(CNCC(c1ccco1)N1CCCCC1)c1ccccc1 (stereo not given)	.	.	.	.	/
O=C(N/N=C/c1cccc([N+](=O)[O-])c1)c1ccccc1-n1cccc1	.	/	.	.	.
Cn1cc(C(=O)Nc2ccc(Cl)cc2)c(C(F)(F)F)n1	.	/	+	.	.
O=[N+]([O-])c1cc(CN2CCN(c3ccccc3)CC2)c(O)c2ncccc12	100	.	.	.	/
COc1ccc(CNC(=O)COC(=O)c2ccc(F)c(S(=O)(=O)N3CCCCC3)c2)cc1OC	/	/	/	/	.
O=C(c1cccs1)N1CCN(c2ccccc2)CC1	.	/	.	.	.
CCn1cc(S(=O)(=O)N2CCN(Cc3cccc(Cl)c3)CC2)cn1	.	.	.	.	.
COc1cccc(CCc2nnc(CCC(=O)NC(C)Cc3cccs3)o2)c1 (stereo not given)	/	/	/	/	.
Cc1nn(Cc2ccccc2)c(C)c1NC(=O)CCCn1nc([N+](=O)[O-])cc1C	.	.	.	.	.
Cc1ccc2nc(NNC(=O)c3ccc4c(c3)OCCO4)sc2c1	.	.	.	.	.
COc1ccccc1NC(=O)N1CCCC(c2nc3c(nnn3Cc3ccc(C)cc3)c(=O)[nH]2)C1 (stereo not given)	52	.	.	.	.
SMILES	Lmaj promast	Insulin prom inh	Autophagy HCS	WT yeast gro inh	Insulin prom up
COc1cc(/C=N/NC(=O)COc2c(C)cc([N+](=O)[O-])cc2C)ccc1OC(=O)c1ccccc1	98.8	.	.	.	.
N=C1S/C(=C\c2ccc(-c3cccc(Cl)c3)o2)C(=O)N1c1nccs1	99	/	+	.	.
CCOC(=O)c1c(CSc2ccccc2)n(C)c2cc(Br)c(O)c(CN(C)C)c12	/	/	/	/	.
COc1cccc(NC(=O)CN2CCC(C)CC2)c1	.	/	.	.	.
CN1/C(=C/C=N/n2cnnc2)C(C)(C)c2ccccc21	.	.	.	.	.
CCn1c(SCC(=O)N(C)C2CCS(=O)(=O)C2)nnc1-c1ccccc1 (stereo not given)	.	/	.	.	.
COc1ccc(/C=N/NC(N)=S)cc1OC(=O)c1ccccc1	78.6	.	.	.	.
Cc1ccc(C)c(Sc2ccc(NC(=O)CCl)cc2)c1	100.2	.	.	68.8	.

Screening results deposited in PubChem by several laboratories.
